Screens (PubChem BioAssay)
Many of the other results were omitted from the sample, so hits are more common in it than they were.
RmlCD inh mix: RmlC/RmlD inhibition, mixture screen | RmlC/RmlD coupled enzyme inhibition, 384-well mixture HTS | inhibition, % at 5.5 µM | 110,000 tested, 0.39% active; in the data active means inhibition above about 30%, passing the limit was not always enough; inconclusive means no clear call, values can overlap the other calls
HIV RNase H inh-1: blocks HIV-1 RNase H cleavage of RNA/DNA duplex | P04585 | RT-RNase H RNA/DNA duplex cleavage, fluorescence | inhibition, % at 10 µM | 65,000 tested, 1.9% active | AID 565; in the data active means inhibition above about 50%
HIV RNase H inh-2: confirmation of HIV-1 reverse transcriptase RNase H inhibitors | inhibition, % at 10 µM | 1,000 tested, 39% active | Recombinant RT RNase H, fluorescent RNA/DNA duplex cleavage | shares compounds with HIV RNase H inh-1; in the data active means inhibition above about 48%; inconclusive means no clear call, values can overlap the other calls
RmlCD artifact: shows fluorescent artifact in RmlC/RmlD assay, dose-response counter-screen | shares compounds with RmlCD inh mix | RmlC/RmlD assay fluorescence artifact counter-screen | calls only | 360 tested, 96% active | AID 1696; call rule not given here;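 further: compound alone with no enzyme and no substrates present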
The depositor's hits bear a star.

`N#CCCC12CCCCC1=Nc1ccccc12` (centres undefined) gave RmlCD inh mix 3.8 and HIV RNase H inh-1 -5.9.
For Clc1cccc(-c2nn3c(-c4ccncc4)nnc3s2)c1 the results were HIV RNase H inh-1 -8.8.
CC1(C)Cc2nc(N3CCOCC3)c(C#N)cc2CO1 was read as RmlCD inh mix -39.7 and HIV RNase H inh-1 -8.4.
COc1cc(-c2nn3c(Cc4ccccc4)nnc3s2)cc(OC)c1OC was read as RmlCD inh mix 14.6, HIV RNase H inh-1 91.1* and HIV RNase H inh-2 80.3*.
`Cc1nc(SCC(=O)c2ccccc2)n[nH]1` gave RmlCD inh mix -2.8, HIV RNase H inh-1 59.2* and HIV RNase H inh-2 17.1.
COC(=O)c1ccc(N2C(=O)CC(NCc3ccccc3)C2=O)cc1 (centres undefined) was read as RmlCD inh mix -12.4 and HIV RNase H inh-1 -7.3.
For COc1cccc(-c2nc(-c3ccc(NC(=O)c4cccnc4)cc3)no2)c1 the results were RmlCD inh mix 7.3 and HIV RNase H inh-1 -1.2.
`Cc1cc(C)c(C#N)c(=N)o1` gave HIV RNase H inh-1 92.8* and HIV RNase H inh-2 73.8*.
Screening CSc1nc(NCCOCCO)c2sc3nc(-c4ccco4)c4c(c3c2n1)CCC4 returned RmlCD inh mix 18.5, HIV RNase H inh-1 70.0* and HIV RNase H inh-2 42.1.
Screening COC(=O)c1cnc2ccccc2n1 returned RmlCD inh mix -10.8.
For CCCn1nnc(NC(=O)COc2ccc(C3CCCCC3)cc2)n1 the results were RmlCD inh mix 3.5 and HIV RNase H inh-1 0.5.
Screening CSc1nnc2c(n1)OC=Nc1ccccc1-2 returned RmlCD inh mix -8.5 and HIV RNase H inh-1 -10.6.
`CCOC(=O)c1cnc(SC2CCc3ccccc3C2=O)nc1N` (centres undefined) gave RmlCD inh mix 5.2 and HIV RNase H inh-1 -3.9.
`Cc1cc(=O)[nH]c(SCc2cc(=O)n3nc(C)sc3n2)n1` gave RmlCD inh mix -13.8 and HIV RNase H inh-1 -5.8.
For CN1CCN(Cc2cc(C(C)(C)C)c(O)c(C(C)(C)C)c2)CC1 the results were RmlCD inh mix -7.7.
`CCCn1cc(NC(=O)c2cc(-c3ccccc3)on2)cn1` gave RmlCD inh mix 7.8.
Screening Fc1ccc(-c2nn3c(C4COc5ccccc5O4)nnc3s2)cc1 (centres undefined) returned HIV RNase H inh-1 2.5.
Screening Cc1cc(NC(=O)Cn2c(C)nc3ccccc3c2=O)ccc1Br returned RmlCD inh mix 7.0.
CCOC(=O)c1c(N)sc2c1CCC1C(=O)N(C3CCCCC3)C(=O)C21 (centres undefined) was read as RmlCD inh mix -5.0, HIV RNase H inh-1 74.0* and HIV RNase H inh-2 68.4*.
`COCCn1c(-c2ccc(-c3ccccc3Cl)o2)nc2c1c(=O)[nH]c(=O)n2CC(C)C` gave RmlCD inh mix 143.8*, HIV RNase H inh-1 73.0*, HIV RNase H inh-2 72.6* and RmlCD artifact active.
COc1ccccc1-c1nnc(SCC(=O)NCc2c(C)c(Cl)cc(C(C)C)c2O)o1 was read as HIV RNase H inh-1 -13.8.
Screening Cc1ccc(-n2c(N)c(C(N)=O)sc2=S)cc1 returned RmlCD inh mix -0.5, HIV RNase H inh-1 94.5* and HIV RNase H inh-2 64.4*.
For COC(=O)c1sc(NC(=O)Cc2cccs2)nc1C the results were RmlCD inh mix -5.8 and HIV RNase H inh-1 -28.4.
For CCOC(=O)C1C2C=CC(CC2)N1c1ccccc1 (centres undefined) the results were RmlCD inh mix -9.9.
Screening O=C1NC(c2ccccn2)Nc2sc3c(c21)CCC3 (centres undefined) returned RmlCD inh mix 25.0 and HIV RNase H inh-1 -6.0.
COc1cc(/C=C/C(=O)CC(=O)/C=C/c2ccc(O)c(OC)c2)ccc1O was read as RmlCD inh mix -2.0, HIV RNase H inh-1 82.8* and HIV RNase H inh-2 56.9*.
`Cc1ccccc1C1C(C#N)=C2N=C(N)c3c(sc4c3CCCCC4)N2C2=C1C(=O)CCC2` (centres undefined) gave RmlCD inh mix 4.9.
c1csc(-c2nn3c(C4COc5ccccc5O4)nnc3s2)c1 (centres undefined) was read as RmlCD inh mix 10.3, HIV RNase H inh-1 91.0* and HIV RNase H inh-2 62.0*.
Screening CCOC(=O)c1c(C)[nH]c(C(=O)COC(=O)CSCC(=O)N(CC)CC)c1C returned RmlCD inh mix -8.2 and HIV RNase H inh-1 4.9.
`O=C(Sc1nnnn1C1CCCCC1)c1cccs1` gave RmlCD inh mix 7.1, HIV RNase H inh-1 61.5* and HIV RNase H inh-2 40.5.
For Cc1cc(C)c(C)c(S(=O)(=O)ON2C(=O)c3ccccc3C2=O)c1C the results were RmlCD inh mix 114.1* and RmlCD artifact active.
Screening COc1ccc(OC)c(S(=O)(=O)N2CCC(C(=O)Nc3ccc(C)c(C)c3)CC2)c1 returned RmlCD inh mix -10.8 and HIV RNase H inh-1 -12.1.
For CCn1c(CCNC(=O)c2ccccc2Cl)n[nH]c1=S the results were RmlCD inh mix -14.9.
For O=C(CSc1nnnn1-c1ccccc1)Nc1nsc(-c2ccccc2)n1 the results were RmlCD inh mix 11.0 and HIV RNase H inh-1 -6.3.
O=C(CSC1=NS(=O)(=O)c2ccccc21)Nc1ccccc1 was read as RmlCD inh mix 0.1, HIV RNase H inh-1 55.1* and HIV RNase H inh-2 7.2.
COc1cccc(Oc2cncnc2-c2ccc(OC)cc2O)c1 was read as RmlCD inh mix 7.2 and HIV RNase H inh-1 -15.0.
c1ccc(Cc2nn3c(COc4ccccc4)nnc3s2)cc1 was read as RmlCD inh mix 26.2, HIV RNase H inh-1 93.3* and HIV RNase H inh-2 64.2*.
For CCCc1cc(=O)n2c([nH]c3ccccc32)c1C#N the results were RmlCD inh mix 38.8* and RmlCD artifact active.
CCOC(=O)c1c(NC(=O)c2csc(C)c2)sc(C(C)=O)c1C was read as HIV RNase H inh-1 -11.1.
`COc1ccc([C@H]2/C=C\CN(S(=O)(=O)c3ccc4ccccc4c3)[C@@H](C)C(=O)N2Cc2ccc(F)cc2)cc1` gave RmlCD inh mix -6.1.
CCOC(=O)CC(=O)CSc1nc2c(c(C)c1C#N)CCC2 was read as HIV RNase H inh-1 -22.2.
Cc1ccc2cc(C#N)c(NCc3ccco3)nc2c1 was read as RmlCD inh mix 2.8 and HIV RNase H inh-1 3.8.
For CCCCOCCCNC(=O)C1CCCCC1 the results were RmlCD inh mix 14.1 and HIV RNase H inh-1 -11.8.
`COC(=O)c1ccc2c(c1)N(Cc1nc(-c3cccc(Cl)c3)oc1C)C(=O)C1CCCN21` (centres undefined) gave HIV RNase H inh-1 20.3.
`CCCc1cc(C(=O)Nc2cccc(C(C)=O)c2)no1` gave RmlCD inh mix 3.1 and HIV RNase H inh-1 -7.1.
For Cc1cc2cc(C(c3nnnn3CC3CCCO3)N3CCCc4ccccc43)c(=O)[nH]c2cc1C (centres undefined) the results were RmlCD inh mix -11.4, HIV RNase H inh-1 51.6* and HIV RNase H inh-2 28.7.
Screening Nc1cc(-c2nc3ncccc3o2)ccc1Cl returned RmlCD inh mix 44.5.
C=CCNC(=O)c1c(N)n(-c2ccc3c(c2)OCO3)c2nc3ccccc3nc12 was read as RmlCD inh mix -40.7, HIV RNase H inh-1 57.1* and HIV RNase H inh-2 53.9*.
